# Screening results (PubChem)
# HCV inh – inhibitors of hepatitis C virus infection | Huh7.5.1 HCVcc-Cre infection, luciferase reporter, 44 h | Potency, µM (doses to about 41.8 µM), without a hit: top-dose activity change, negative = inhibition, most hits filed as inhibitors | hit rate 3.4% among 340,000 | AID 651820
#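 Whole-lifecycle infectious HCVcc-Cre system; cells 1,000/well, compound then virus (~0.5 moi) added 4 h after plating, 44 h culture. Luciferase read 15 sec following 15 min substrate incubation, room temp.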
# Pf growth 96h – P. falciparum growth inhibition at 96 hour, primary screen for plastid delayed-death inhibitors; hit rate 6.9% among 320,000; P. falciparum luciferase reporter growth, 96 h; Potency, µM (titrated, usually from 28.7 µM), inactives show top-dose activity change, negative = inhibition, hits mostly inhibitors
#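 P. falciparum expressing integrated firefly luciferase, in erythrocytes at 2% hematocrit, 0.05% parasitemia, incubated with compounds 96 h at 37 C, 5% CO2. Growth inhibition read as loss of luminescence; two-generation exposure targets delayed-death apicoplast inhibitors.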
# AMA1 RON2 block – AMA1-RON2 (P. falciparum) interaction inhibition | AlphaScreen AMA1-biotinylated RON2 peptide binding | Potency, µM (highest dose often 58.2 µM), inactives show at the top dose activity change, negative = inhibition, actives largely listed as inhibitors | hit rate 0.2% among 360,000 | AID 720542;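 note: 0% = vehicle wells and -100% = peptide control; nearly all actives have a fitted effect of over 45% in size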
#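 AMA1 (3D7) with his tag at 25 nM final met compounds first, then biotinylated RON2 peptide at 25 nM; detection used donor plus acceptor beads, 10 µg/mL apiece, read by AlphaScreen after 30 min at room temperature.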
# Pf growth 48h – P. falciparum growth inhibition at 48 hours (one generation); P. falciparum luciferase growth in erythrocytes, 48 h; Potency, µM (top dose mostly 28.7 µM), for inactives: at the top dose activity change, negative = inhibition, hits mostly inhibitors; hit rate 5.9% among 310,000; AID 504832
#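 A one-generation exposure of luciferase-tagged malaria parasites in RPMI 1640/Albumax erythrocyte culture, 37 C and 5% CO2. Inhibition is inferred from decreased luminescence after adding detection reagent.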
# * marks the source's active call; other numbers are inactive results; u = inconclusive; x = no result shown; [ ] = dose if it differs, or a comment. A selection: hits, their analogues and other compounds. The true share with any hit is near 11%. Calls come from the whole dose curve; as a rule, active = well fitted curve in the direction sought with a large enough effect; inconclusive = small, poorly fitted or top-dose-only effect, or another doubt; inactive = no such curve, though single readings can be large; an effect the other way counts as inactive or inconclusive. Unless noted, % is set by controls: 0 for no effect and ±100 for the full control effect; potency is the fitted concentration of half-maximal effect.
SMILES,HCV inh,Pf growth 96h,AMA1 RON2 block,Pf growth 48h
COC(=O)[C@]12CCCCC=C1N(Cc1ccc(Cl)cc1Cl)C(=O)[C@H](CC(=O)NCCCCc1ccccc1)C2,x,x,-6%,x
Cc1ccc(NC(=S)NCCc2ccc(S(N)(=O)=O)cc2)cc1C,u,-15%,0%,-3%
O=C(NCCCl)C1Cc2c(ccc3ccccc23)O1 (stereo unspecified),19%,58%,4%,63%
COc1ccc(S(=O)(=O)N(C)CC(=O)NCc2cccnc2)cc1Cl,25%,x,5%,4%
CCC(=O)N1CCc2cc(OC)c(OC)cc2C1COc1ccc(C(=O)OC)cc1 (stereo unspecified),u,u,-14%,10µM*
Cn1c(=O)c2cc(S(=O)(=O)N3CCC(c4ccccc4)CC3)ccc2n(C)c1=O,13%,x,1%,-9%
CCCCn1nnc(NC(=O)c2ccc([N+](=O)[O-])cc2Cl)n1,u,u,6%,32%
CCOC(=O)c1c(NC(=O)Nc2ccc(C)cc2)sc2c1CCN(C)C2,u,3.7µM*,5%,12µM*
COC(=O)C1=C(C)NC2=C(C(=O)CCC2)C1c1ccc(-c2ccsc2C(=O)OC)o1 (stereo unspecified),-9%,12µM*,-1%,u
CC(C)(C)NC(=O)CN(C(=O)CN1C(=O)C(=O)c2ccccc21)C(C)(C)C,15%,13µM*,5%,15%
CC(=O)c1ccc(NC(=O)CN2CCN(S(=O)(=O)c3ccc4ccccc4c3)CC2)cc1,u,-19%,-12%,u
O=C(NCCc1ccccc1)C1CCC(=O)N(CCCN2CCCC2=O)C1 (stereo unspecified),5%,u,-2%,7%
Cc1ccc(NC(=O)C2CCCCC2C(=O)O)cc1Cl (stereo unspecified),18%,u,u,16%
COc1ccc(-c2csc3ncnc(N4CCN(C(=O)c5ccco5)CC4)c23)cc1,u,u,0%,u
COc1ccc(-n2cnc3c(sc4nc(N5CCOCC5)c5c(c43)CCCC5)c2=O)cc1,-12%,2.9µM*,3%,-2%
O=C(Nc1ccc(F)cc1)c1nn(-c2ccccc2)c(=O)cc1Cl,6.3µM*,5%,34%,-15%
O=C(CCc1nc2ccccc2c(=O)[nH]1)Nc1cc(C(F)(F)F)ccc1N1CCOCC1,-16%,-17%,-13%,-2%
O=C(c1ccccc1)c1ccc(OCC(O)CN2CCN(S(=O)(=O)N3CCCCC3)CC2)cc1 (stereo unspecified),u,5.2µM*,-7%,x
CSc1ccc(CN(C)C(=O)CCNS(=O)(=O)c2ccc(C)c(C)c2)cc1,-27%,u,-5%,3.7µM*
O=C(CSc1nnc(-c2c[nH]c3ccccc23)o1)N(Cc1ccccc1)c1ccc(F)cc1,u,u,-9%,7.4µM*
Cc1ccc(/C=N/NC(=O)CSc2nc3ccccc3c(=O)n2-c2ccccc2C)s1,u,12µM*,3%,-30%
O=C(NCC1CCCO1)C1CCN(C2CCN(CCCC3CCCC3)CC2)CC1 (stereo unspecified),10µM*,u,6%,u
CCOc1ccc(S(=O)(=O)N2CCC(C(=O)OC(C)C(=O)NC3CCCCC3C)CC2)cc1 (stereo unspecified),2%,13µM*,14%,8.3µM*
CCc1ccc2[nH]c(=O)c(CN(CCN(CC)CC)C(=S)NCc3ccco3)cc2c1,u,19%,-19%,9.3µM*
CCn1c(C(=O)NC2CCC(C)CC2)cc2sccc21 (stereo unspecified),u,-18%,0%,113%
SMILES,HCV inh,Pf growth 96h,AMA1 RON2 block,Pf growth 48h
Cc1ccc(C)c(-c2nnc(NC(=O)CCS(=O)(=O)c3ccc(F)cc3)o2)c1,13%,-1%,152%,11%
CC(C)Cc1nc(N2CCOCC2)c(C#N)c2c1COC(C)(C)C2,u,x,1%,10µM*
CC(=O)Nc1ccc(S(=O)(=O)c2cc(O)ccc2O)cc1,18%,u,-11%,-2%
Cc1ccccc1NC(=O)CSc1nc2ccccc2o1,1%,x,-6%,181%
CC(C)OP(=O)(Nc1cccc2ccccc12)OC(C)C,-8%,u,11%,u
Cc1ccccc1NC(=O)CSc1nn2c(=O)c(C)nnc2s1,-1%,u,92%,u
CC1Cc2nc(SCC(=O)Nc3nccs3)n(Cc3ccccc3)c(=O)c2S1 (stereo unspecified),10%,1.5µM*,-3%,3.3µM*
CCCn1c(SCC(=O)Nc2cccc(C(=O)OC)c2)nnc1-c1cccnc1,7%,10µM*,1%,7%
C=CCNC(=O)c1c2c(nc3ccccc13)-c1ccccc1CC2,-27%,31%,1%,38%
C[C@@H](NC(=O)[C@@H]1Cc2ccccc2CN1C(=O)OC(C)(C)C)C(=O)NCc1ccco1,18%,u,3%,u
CN1CCN(C(=O)CCCN2C(=O)/C(=C/c3ccc(Cl)cc3)SC2=S)CC1,u,10µM*,-8%,u
COCCNC(=O)C(NC(=O)C1CCCCC1)C(C)C (stereo unspecified),0%,0.74µM*,2%,13%
CC(=O)c1cccc(N(C(=O)c2ccccn2)C(C(=O)NC2CCCCC2)c2ccccc2)c1 (stereo unspecified),-5%,10µM*,-4%,-26%
CCc1ccc(NC(=O)COC(=O)/C=C/c2c(C)nn(C3CCS(=O)(=O)C3)c2Cl)cc1 (stereo unspecified),-6%,1%,12%,-4%
CN1CC=C2C(C#N)=C(N)C(C#N)(C#N)[C@H](c3cccs3)[C@H]2C1,u,-25%,-2%,-10%
Cc1cccc(OCCCCCn2ccnc2)c1C,u,u,-18%,u
Nc1ncnc2c1ncn2CCOc1ccccc1,27%,87%,0%,-8%
CCOC(=O)C1CCCN(C(=O)c2cccc(NC(=O)C(CC)CC)c2)C1 (stereo unspecified),3%,12%[5.75 µM],-21%,-17%
CCC(=O)N1CCC1(C)C(=O)Nc1ccccc1 (stereo unspecified),x,x,-1%,x
O=C(Nc1ccccc1-c1ccccc1)c1ccccc1Br,-8%,0%,-2%,0%
COc1cccc(-c2cc(C(=O)O)no2)c1,16%,26%,-4%,x
